Screens: PubChem BioAssay, several laboratories
GDH-TPI counter-1 – inhibits GDH-TPI coupling enzymes, artifact for Mtb FBA screen. inhibition, % at 4.8 µM. GDH-TPI coupled enzyme counterscreen, NADH absorbance. 1.2% of 360,000 active; in the data active = inhibition above about 30%
Anthrax LF inh2 – blocks Bacillus anthracis lethal factor protease. 0.12% of 360,000 active. multiplex microsphere protease cleavage assay, LF. P15917. inhibition, % at 10 µM; in the data active = inhibition above about 30%
Target sequence (P15917 whole entry, looked up): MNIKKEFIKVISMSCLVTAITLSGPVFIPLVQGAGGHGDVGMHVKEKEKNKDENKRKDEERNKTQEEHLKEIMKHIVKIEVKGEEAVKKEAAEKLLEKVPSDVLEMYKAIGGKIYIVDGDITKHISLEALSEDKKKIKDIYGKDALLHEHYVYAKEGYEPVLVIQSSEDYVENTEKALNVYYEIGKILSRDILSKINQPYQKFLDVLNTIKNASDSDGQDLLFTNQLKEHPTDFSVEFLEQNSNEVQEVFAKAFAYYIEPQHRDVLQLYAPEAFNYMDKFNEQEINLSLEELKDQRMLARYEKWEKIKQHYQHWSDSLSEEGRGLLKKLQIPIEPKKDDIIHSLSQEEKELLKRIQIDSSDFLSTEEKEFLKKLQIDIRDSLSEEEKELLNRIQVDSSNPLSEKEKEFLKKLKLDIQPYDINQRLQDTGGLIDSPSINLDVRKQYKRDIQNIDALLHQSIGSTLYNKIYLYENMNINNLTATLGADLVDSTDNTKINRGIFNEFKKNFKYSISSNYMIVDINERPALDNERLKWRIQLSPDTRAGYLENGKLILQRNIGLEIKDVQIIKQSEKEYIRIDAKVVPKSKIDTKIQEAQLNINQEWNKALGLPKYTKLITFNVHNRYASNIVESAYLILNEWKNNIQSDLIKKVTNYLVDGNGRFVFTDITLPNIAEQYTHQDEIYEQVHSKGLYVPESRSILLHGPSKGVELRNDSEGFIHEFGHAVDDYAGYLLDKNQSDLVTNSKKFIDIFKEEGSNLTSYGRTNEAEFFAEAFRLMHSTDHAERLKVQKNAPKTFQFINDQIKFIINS
Mtb FBA inh – Mtb fructose-bisphosphate aldolase inhibition | purified M. tuberculosis FBA, fluorescence read-out | inhibition, % at 1 µM | 2.3% of 360,000 active
Bead autofluor – compound fluorescence in toxin protease inhibitor counterscreen; 3.1% of 360,000 active; compound autofluorescence counterscreen, microsphere flow cytometry; stronger effect = higher value; AID 624483; fluorescence intensity (test concentration not listed); in the data active = fluorescence intensity above about 16000
BoNT A protease – blocks Botulinum neurotoxin A light chain protease; 0.17% of 360,000 active; multiplex microsphere protease substrate cleavage, flow cytometry; inhibition, % at 10 µM; in the data active = inhibition above about 30%
BoNT F protease – inhibitors of Botulinum neurotoxin F light chain protease. Multiplex microsphere protease cleavage assay, flow cytometry. inhibition, % at 10 µM. 0.22% of 360,000 active. AID 588497; in the data active = inhibition above about 35%, passing the limit was not always enough
Mtb FBA confirm – Mtb FBA inhibition, confirmed; AID 651616; shares compounds with Mtb FBA inh; 78% of 5,600 active; purified M. tuberculosis FBA, fluorescence read-out; inhibition, % at 1 µM
GDH-TPI counter-2 – inhibits GDH-TPI coupling enzymes, flagging Mtb FBA hits | inhibition, % at 1 µM | GDH-TPI coupled enzyme counterscreen, fluorescence | shares compounds with Mtb FBA inh | 81% of 5,600 active; in the data active = inhibition above about 10%
Hits are given with their value; n = inactive; u = inconclusive; x = no result given; + = active, no number. In the library only some 6.6% were active in any assay of this set; here they are far more common. Cut-off read from the data, not from the text of the source, unless noted: active = inhibition above about 27%; inactive = the rest.

SMILES	GDH-TPI counter-1	Anthrax LF inh2	Mtb FBA inh	Bead autofluor	BoNT A protease	BoNT F protease	Mtb FBA confirm	GDH-TPI counter-2
COc1ccc(CNC(=O)COC(=O)/C=C/c2cccc(Br)c2)cc1OC	n	n	n	n	n	n	x	x
O=C(OCc1nnc(-c2ccc([N+](=O)[O-])cc2)o1)c1ccc(F)c(S(=O)(=O)N2CCOCC2)c1	n	n	n	n	n	n	x	x
O=C(NCC(=O)N(c1cccnc1)C(C(=O)NC1CCCC1)c1cccs1)c1ccco1 (centres undefined)	n	n	n	n	n	n	x	x
Cc1ccc(C(=O)NNC(=O)C2CCCN(c3ncccn3)C2)cc1 (centres undefined)	n	n	n	n	n	n	x	x
Nc1cc(Cl)ccc1C(=O)OCC(=O)NCC1CCCO1 (centres undefined)	n	n	53	n	n	n	106	74
Cc1ccc(-c2cc3nc(-c4ccccc4)cc(NCCCO)n3n2)cc1	n	n	83	n	n	n	72	54
CCC1(C)Cc2ccccc2-c2nc3n(c(=O)c21)CC(C(=O)O)S3 (centres undefined)	n	n	39	n	n	u	n	n
CCOC(=O)c1c(C)nc2ncccn12	n	n	75	n	n	n	37	38
COc1cc(-c2ccc3cc(OC)c(OC)c(OC)c3c2)cc(OC)c1OC	n	n	45	n	n	n	n	n
COC(=O)c1cccc(NC(=O)c2ccco2)c1	n	n	n	n	n	n	x	x
CCCn1c(=O)[nH]c(=O)c2c1nc(-c1cccs1)n2CCOC	n	n	90	n	n	n	+	167
CN(C)c1nnc(-c2ccc(Cl)cc2)o1	n	n	66.4	n	n	n	+	+
CCN(CC)C(=O)c1sc(NC(=O)c2ccc(C)c([N+](=O)[O-])c2)c(C#N)c1C	n	n	n	n	n	n	x	x
COc1ccc(C(=O)N/N=C(\c2ccccc2)c2ccccn2)cc1	n	n	49	n	n	n	147	116
Cc1ccc(S(=O)(=O)CC(=O)N2CCOCC2)cc1	n	n	n	n	n	n	x	x
COc1cccc(CN(C)Cc2cc(=O)oc3c(C)c(C)ccc23)c1	n	n	n	n	n	n	x	x
CCOC(=O)N1CCN(CC(=O)Nc2c(C(=O)OC)[nH]c3ccccc23)CC1	n	n	n	n	n	n	x	x
NS(=O)(=O)c1ccc(CCNC(=O)c2cc(=O)[nH]c3ccccc23)cc1	n	n	n	n	n	n	x	x
COc1ccccc1CCNC(=O)c1nccnc1C(=O)O	n	n	n	n	n	n	x	x
CCc1cc(=O)oc2cc(OCc3nn[nH]n3)ccc12	n	n	31	n	n	n	+	+
COc1ccc(-c2cc(C(F)(F)F)n3nc(C(=O)NCc4ccco4)cc3n2)cc1	34	n	47	n	n	n	106	80
CC(C)N1CCN(Cc2cc(F)ccc2-n2cccn2)CC1CCO (centres undefined)	n	n	37	n	n	n	106	82
COc1cc(C(=O)NCCCNc2nc3cc(C)cc(C)c3cc2C#N)cc(OC)c1OC	n	n	32	n	n	n	85	55
COC(=O)N/N=C/c1cc(C)n(-c2ccc(F)cc2)c1C	n	n	n	n	n	n	x	x
COc1ccc([N+](=O)[O-])cc1NC(=O)C(C)OC(=O)CSC(C)C(=O)Nc1cc(C)on1 (centres undefined)	n	n	n	u	n	n	x	x
SMILES	GDH-TPI counter-1	Anthrax LF inh2	Mtb FBA inh	Bead autofluor	BoNT A protease	BoNT F protease	Mtb FBA confirm	GDH-TPI counter-2
COc1ccccc1[C@H]1C(c2cccc(C)c2)=NN(c2ccccc2)[C@@H]1CO	n	n	44	n	n	n	108	114
COc1ccc2[nH]c3c(c2c1)CCN=C3C	n	n	n	n	n	n	x	x
CNC(=S)N/N=C/c1ccc(N(C)C)cc1	40	n	42	n	n	n	+	+
O=C(Nc1ccc(-c2nc3ccccc3o2)cc1)C1CCCO1 (centres undefined)	n	n	34	19183	n	n	n	n
CC(C)C(=O)Nc1c2c(nc3ccccc13)N(C)CC2	n	n	74	n	n	n	+	+
COc1cc2[nH]c(=S)nc(NCC3CCCO3)c2cc1OC (centres undefined)	n	n	75	n	n	n	83	61
NC(=O)COC(=O)c1cc(=O)[nH]c2ccccc12	n	n	n	n	n	n	x	x
COc1cc(-c2nc(-c3ccc4c(c3)-c3ccccc3S4(=O)=O)c(-c3ccccc3)[nH]2)cc(OC)c1O	n	n	n	n	n	n	x	x
O=C(N/N=C/c1ccc(N2CCOCC2)cc1)c1ccccc1NS(=O)(=O)c1cccs1	37.9	n	44.5	n	n	n	+	+
Cc1ccc(C(C(=O)NCC2CCCO2)N(C(=O)c2snc(C(N)=O)c2N)c2ccccc2F)o1 (centres undefined)	n	n	33.2	n	n	n	58.8	39.2
Cc1cc(C)c2nc(Cl)c(Cl)nc2c1	n	n	n	n	u	u	x	x
O=C(COC(=O)c1ccc(Cl)c([N+](=O)[O-])c1)NC1CCCC1	n	n	n	n	n	n	x	x
COc1ccc2c(c1)c1ncn(CCN3CCCCC3)c(=O)c1n2C	n	n	100	n	n	n	107	88
CCN(CC)CCCNC(=O)c1cc2c(-c3ccc(Cl)cc3)nn(C)c2s1	n	n	n	n	n	n	x	x
Cc1ccsc1-c1nc(-c2ccccc2)c(-c2ccccc2)[nH]1	n	n	29	n	n	n	91	74
COc1ccc(/C=C/c2c(-c3ccc(OC)cc3)oc3cccnc23)cc1	n	n	41	n	n	n	n	n
CCOC(=O)c1[nH]c2ccc(OC)cc2c1N=CN(C)C	n	n	39	n	n	n	+	175
Cc1ccc(Cn2c(SCCN3CCCCC3)nc3c2c(=O)n(C)c(=O)n3C)cc1	n	n	63	n	n	n	n	11
Cc1ccc2cc(C#N)c(NCc3ccccc3)nc2c1	n	n	32	n	n	n	53	44
O=C1NCCCC1C(=O)N/N=C/c1cccc(Cl)c1 (centres undefined)	n	n	n	n	n	u	x	x
Cc1onc(-c2c(F)cccc2Cl)c1C(=O)NC1=NCCS1	n	n	n	n	n	n	x	x
OC(c1ccc(F)cc1)c1nc(-c2cccc(C(F)(F)F)c2)cs1 (centres undefined)	n	n	n	n	n	n	x	x
COc1ccc(-c2coc3c(C(=O)NCc4ccco4)cccc23)c(C)c1	n	n	n	n	n	n	x	x
COc1cc2sc(-c3ccc(S(C)(=O)=O)cc3)c(C#CCO)c2cc1OC	n	n	54	n	n	n	112	87
